Records with an inconclusive call do not appear. A call without a number means that no potency is given here. Active and inactive are the calls of the source. Unless noted, the call rests on the fitted dose curve.
Key:
[1] = Nuclear factor erythroid 2-related factor 2/antioxidant responsive element (Nrf2/ARE) small molecule agonists: qHTS cell viability counter screen in human keratinocytes (AID 1919968; active means well fitted curve in the direction sought with a large enough effect in the repeat runs; an effect the other way counts as inactive or inconclusive; further: nearly all actives have a fitted effect of over 55% in size)
In short: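 Viability counter-screen: KeratinoSens reporter cells, DMSO-delivered compounds, 23 h at 37 C, CellTiter-Fluor fluorescence.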

[2] = Nuclear factor erythroid 2-related factor 2/antioxidant responsive element (Nrf2/ARE) small molecule agonists: luciferase reporter gene qHTS assay in human keratinocytes (AID 1919969); further: nearly all actives have a fitted effect of over 35% in size; further: potency means the concentration at half of the fitted maximal effect
[3] = biological target: Gonadotropin-releasing hormone receptor (Homo sapiens) (UniProt P30968); test: Human gonadotropin-releasing hormone receptor (GnRHR) small molecule agonists, calcium flux assay in GnRHR-HEK293 cells (AID 1920063); further: nearly all actives have a fitted effect of over 35% in size
Sequence of Gonadotropin-releasing hormone receptor (Homo sapiens) (P30968 whole entry, looked up): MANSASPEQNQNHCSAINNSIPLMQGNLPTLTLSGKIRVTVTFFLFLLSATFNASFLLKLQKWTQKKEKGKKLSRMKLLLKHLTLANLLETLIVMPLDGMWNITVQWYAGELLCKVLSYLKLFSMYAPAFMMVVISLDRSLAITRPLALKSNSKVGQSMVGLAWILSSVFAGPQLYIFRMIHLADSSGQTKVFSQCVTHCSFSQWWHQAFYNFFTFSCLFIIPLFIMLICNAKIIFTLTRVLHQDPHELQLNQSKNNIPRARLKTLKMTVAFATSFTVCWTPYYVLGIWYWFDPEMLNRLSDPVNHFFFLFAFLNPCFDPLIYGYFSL
In short: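 Tox21-format agonist screen using human GnRHR-expressing HEK293 cells and a fluorescent calcium dye; kinetic 3-min fluorescence reading after compound addition, 15-point concentration series run in triplicate.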

[4] = biological target: KiSS-1 receptor (Homo sapiens) (UniProt Q969F8); test: Human kisspeptin (KISS1R) small molecule agonists, calcium flux assay in KISS1R-HEK293 cells (AID 1920064; active means well fitted curve in the direction sought with a large enough effect in the repeat runs; an effect the other way counts as inactive or inconclusive)
Sequence of KiSS-1 receptor (Homo sapiens) (Q969F8 whole entry, looked up): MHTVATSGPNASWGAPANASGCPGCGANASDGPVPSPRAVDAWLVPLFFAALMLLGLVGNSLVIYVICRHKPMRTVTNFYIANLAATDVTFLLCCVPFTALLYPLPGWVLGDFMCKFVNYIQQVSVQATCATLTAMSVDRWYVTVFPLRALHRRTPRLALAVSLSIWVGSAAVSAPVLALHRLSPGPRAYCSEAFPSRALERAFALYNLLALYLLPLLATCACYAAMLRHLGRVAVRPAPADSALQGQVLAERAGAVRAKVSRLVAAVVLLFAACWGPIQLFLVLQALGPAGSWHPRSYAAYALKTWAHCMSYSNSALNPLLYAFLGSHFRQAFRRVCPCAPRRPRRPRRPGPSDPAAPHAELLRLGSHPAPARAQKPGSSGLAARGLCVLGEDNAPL
In short: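 Intracellular calcium mobilization in KISS1R-HEK293 cells was recorded by fluorescence (Ex/Em 480/540) for 3 min following compound addition to cells pre-loaded 1 h with calcium dye.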

[5] = G protein-coupled receptor (GPCR) small molecule agonists, calcium flux assay: HEK293 wild type cell line counter screen (AID 1920065)
In short: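 In this agonist-mode screen, ATP is the positive control and DMSO the vehicle. Cells grow 18 h before a 1 h dye incubation at 37 C; signal is taken at Ex/Em 480/540 over 3 min.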

[6] = p53 small molecule agonists, cell-based qHTS assay with human liver microsomes (AID 1963577);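 further: p53 response element beta-lactamase reporter cells with liver microsomes plus NADPH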
In short: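 16 h, 37 C exposure of p53RE-bla cells to compounds with human liver microsomes and NADPH (0.5 mg/mL final each); detection via LiveBLAzer mixture, 2 h dark at room temperature.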

[7] = p53 small molecule agonists, cell-based qHTS assay with rat liver microsomes (AID 1963578)
In short: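 With rat liver microsomes and NADPH present (0.5 mg/mL final each), p53RE-bla cells are treated with compound for 16 h at 37 C. LiveBLAzer detection mixture is then applied for 2 h at room temperature in the dark.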

[8] = p53 small molecule agonists, cell-based qHTS assay with human liver microsomes: qHTS cell viability counter screen (AID 1963579); further: nearly all actives have a fitted effect of over 45% in size
In short: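 In this multiplexed counter screen, the reporter plates were subsequently treated with CellTiter-Glo so that cell viability, reflected by luminescence, could be recorded for p53RE-bla cells dosed 16 h with compounds under microsomal activation (HLM and NADPH).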

[9] = p53 small molecule agonists, cell-based qHTS assay with rat liver microsomes: qHTS cell viability counter screen (AID 1963580); further: nearly all actives have a fitted effect of over 45% in size
In short: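 HCT-116 p53RE-bla, 4,000 cells/well, 5 h pre-incubation; cpd + rat liver microsomes 0.5 mg/mL + NADPH 0.5 mg/mL (final); 16 h, 37 C; CellTiter-Glo, 30 min RT; luminescence.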

[10] = p53 small molecule agonists, cell-based qHTS assay: qHTS cell viability counter screen (AID 1963581); further: nearly all actives have a fitted effect of over 45% in size
In short: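 Compounds are pinned onto HCT-116 p53RE-bla cells and left 16 h at 37 C. Following the reporter FRET read, ATP is quantified by CellTiter-Glo luminescence after 30 min at room temperature.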

[11] = p53 small molecule agonists, cell-based qHTS assay (AID 1963582; active means well fitted activation curve with a large enough effect in the signal ratio in the repeat runs, not every such curve was filed as active; the % refers to the signal ratio)
In short: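 Agonist activity was scored from beta-lactamase FRET fluorescence in p53RE-bla cells treated 16 h at 37 C with compounds in DMSO, substrate incubation being 2 h at room temperature.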

[12] = biological target: 5-hydroxytryptamine receptor 2A (Homo sapiens) (UniProt P28223); test: 5-hydroxytryptamine receptor 2A (HTR2A) small molecule antagonists, cell-based qHTS assay (AID 1963586); further: nearly all actives have a fitted effect of over 45% in size; further: potency means the concentration at half of the fitted maximal effect
Sequence of 5-hydroxytryptamine receptor 2A (Homo sapiens) (P28223 whole entry, looked up): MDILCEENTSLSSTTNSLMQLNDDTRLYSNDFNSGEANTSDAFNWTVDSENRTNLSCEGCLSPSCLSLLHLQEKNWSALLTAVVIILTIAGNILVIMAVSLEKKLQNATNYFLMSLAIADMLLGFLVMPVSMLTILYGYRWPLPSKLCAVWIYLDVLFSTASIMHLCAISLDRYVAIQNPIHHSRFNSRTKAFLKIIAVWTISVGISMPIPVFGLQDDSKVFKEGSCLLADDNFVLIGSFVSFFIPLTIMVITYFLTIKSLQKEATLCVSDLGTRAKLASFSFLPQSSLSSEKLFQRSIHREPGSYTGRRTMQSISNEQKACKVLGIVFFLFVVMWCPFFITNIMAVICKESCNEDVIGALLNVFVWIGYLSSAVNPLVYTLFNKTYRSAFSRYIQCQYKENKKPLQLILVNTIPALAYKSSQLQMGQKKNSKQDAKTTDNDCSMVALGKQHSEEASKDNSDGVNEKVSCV
In short: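 Antagonist-mode intracellular calcium assay: DOI (4 nM) added after 5 min compound pre-incubation at room temperature to dye-loaded HTR2A-CHO cells. Fluorescence followed for 3 min, sampled every second.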

[13] = biological target: 5-hydroxytryptamine receptor 2A (Homo sapiens) (UniProt P28223); test: 5-hydroxytryptamine receptor 2A (HTR2A) small molecule agonists, cell-based qHTS assay (AID 1963587); further: nearly all actives have a fitted effect of over 30% in size
In short: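 Kinetic calcium-flux fluorescence (2 min, 1 sec intervals) after compound addition in agonist mode. HTR2A-CHO cells were cultured 18 h, then dye-loaded 1 h at 37 C.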

[14] = biological target: Muscarinic acetylcholine receptor M1 (Homo sapiens) (UniProt P11229); test: Cholinergic receptor muscarinic 1 (CHRM1) small molecule agonists, cell-based qHTS assay (AID 1963589); further: nearly all actives have a fitted effect of over 35% in size
Sequence of Muscarinic acetylcholine receptor M1 (Homo sapiens) (P11229 whole entry, looked up): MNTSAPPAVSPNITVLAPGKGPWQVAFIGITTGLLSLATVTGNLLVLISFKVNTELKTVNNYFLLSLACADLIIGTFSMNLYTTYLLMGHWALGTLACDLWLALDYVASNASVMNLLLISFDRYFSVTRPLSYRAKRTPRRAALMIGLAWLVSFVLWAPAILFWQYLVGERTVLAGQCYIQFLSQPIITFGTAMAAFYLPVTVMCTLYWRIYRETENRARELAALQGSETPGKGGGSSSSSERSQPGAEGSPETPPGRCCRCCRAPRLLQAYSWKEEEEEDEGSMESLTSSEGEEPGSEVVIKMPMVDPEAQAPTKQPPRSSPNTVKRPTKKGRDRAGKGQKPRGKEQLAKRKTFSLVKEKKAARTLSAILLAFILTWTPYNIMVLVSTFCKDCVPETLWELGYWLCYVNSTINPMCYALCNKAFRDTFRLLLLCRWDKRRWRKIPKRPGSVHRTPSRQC
In short: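 Stable CHRM1-CHO cells (human receptor) were incubated 18 h, dye-loaded for 1 h at 37 C and exposed to test compounds for agonist activity, with calcium-dependent fluorescence followed kinetically.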

[15] = cAMP Responsive Elements (CRE) small molecule agonists, cell-based qHTS assay (AID 1963590)
In short: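 FRET-based beta-lactamase readout (LiveBLAzer B/G, 2 h RT) quantified CRE activation in HEK 293T CRE-bla cells after 3 h treatment with DMSO-dissolved compounds.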

[16] = biological target: D(2) dopamine receptor (Homo sapiens) (UniProt P14416); test: Dopamine D2 receptor (DRD2) small molecule agonists, cell-based qHTS assay (AID 1963594); further: nearly all actives have a fitted effect of over 35% in size
Sequence of D(2) dopamine receptor (Homo sapiens) (P14416 whole entry, looked up): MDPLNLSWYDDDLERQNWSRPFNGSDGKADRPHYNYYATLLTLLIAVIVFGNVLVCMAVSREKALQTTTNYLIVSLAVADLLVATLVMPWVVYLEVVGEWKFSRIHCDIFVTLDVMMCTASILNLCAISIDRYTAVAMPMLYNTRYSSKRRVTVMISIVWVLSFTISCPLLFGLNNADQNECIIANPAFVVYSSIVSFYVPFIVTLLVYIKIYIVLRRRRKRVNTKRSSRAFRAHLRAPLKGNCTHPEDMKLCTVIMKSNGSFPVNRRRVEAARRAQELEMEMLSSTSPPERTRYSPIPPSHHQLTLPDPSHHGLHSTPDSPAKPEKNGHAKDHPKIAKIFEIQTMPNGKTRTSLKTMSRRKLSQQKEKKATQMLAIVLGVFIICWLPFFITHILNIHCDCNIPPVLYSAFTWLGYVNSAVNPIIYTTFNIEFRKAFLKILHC
In short: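 cAMP accumulation in DRD2-HEK293 cells measured by HTRF after 1 h detection; compounds added 10 min before NKH477 (200nM […]) forskolin-analogue stimulation, 30 min at room temperature, with Ro20-1724 present at 0.1 mM final.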

[17] = cAMP Responsive Elements (CRE) small molecule antagonists, cell-based qHTS assay (AID 1963591; active means well fitted inhibition curve with a large enough effect in the signal ratio in the repeat runs, not every such curve was filed as active; the % refers to the signal ratio)
In short: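 qHTS in CRE-bla HEK 293T cells: compound in DMSO, then 0.25 uM NKH477 (final), 3 h at 37 °C/5% CO2; beta-lactamase FRET read-out after 2 h substrate incubation.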

[18] = biological target: Beta-2 adrenergic receptor (Homo sapiens) (UniProt P07550); test: Adrenergic beta2 receptor (ADRB2) small molecule antagonists, cell-based qHTS assay (AID 1963592); further: series mostly up to about 92 µM; nearly all actives have a fitted effect of over 50% in size
Sequence of Beta-2 adrenergic receptor (Homo sapiens) (P07550 whole entry, looked up): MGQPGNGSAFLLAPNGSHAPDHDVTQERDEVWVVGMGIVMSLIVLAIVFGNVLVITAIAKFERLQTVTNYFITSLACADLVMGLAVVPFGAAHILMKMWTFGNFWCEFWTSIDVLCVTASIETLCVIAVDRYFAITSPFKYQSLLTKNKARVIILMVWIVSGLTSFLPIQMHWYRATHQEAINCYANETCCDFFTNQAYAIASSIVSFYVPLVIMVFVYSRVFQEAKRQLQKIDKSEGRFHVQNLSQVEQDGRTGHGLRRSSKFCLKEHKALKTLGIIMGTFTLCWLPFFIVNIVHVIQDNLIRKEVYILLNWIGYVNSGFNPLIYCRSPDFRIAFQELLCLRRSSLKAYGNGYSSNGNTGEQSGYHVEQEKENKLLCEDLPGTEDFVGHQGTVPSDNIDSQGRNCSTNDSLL
In short: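 Cells (CHO, stable ADRB2 overexpression) incubated 18-20hr at 37C; compounds added from DMSO; agonist mix (1nM isoproterenol, 100uM IBMX, 25uM Ro-20-1724) added; 0.5hr RT; d2-cAMP and anti-cAMP-cryptate added; 1hr RT; 665/615 nm read.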

[19] = biological target: D(2) dopamine receptor (Homo sapiens) (UniProt P14416); test: Dopamine D2 receptor (DRD2) small molecule antagonists, cell-based qHTS assay (AID 1963595; active means well fitted inhibition curve with a large enough effect in the signal ratio in the repeat runs, with a control signal flat; the % refers to the signal ratio)
In short: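 HTRF cAMP read-out at 665 and 620 nm emission (340 nm excitation). Antagonist mode: compounds were tested against 12 nM quinpirole in DRD2-HEK293 cells, with 200 nM NKH477 raising cAMP and 0.1 mM Ro20-1724 blocking its breakdown.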

[20] = biological target: Muscarinic acetylcholine receptor M1 (Homo sapiens) (UniProt P11229); test: Cholinergic receptor muscarinic 1 (CHRM1) small molecule antagonists, cell-based qHTS assay (AID 1963588); further: nearly all actives have a fitted effect of over 40% in size; further: potency means the concentration at half of the fitted maximal effect
In short: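 CHRM1-CHO calcium-flux assay, antagonist mode. Cells were seeded 18 h, dye-loaded 1 h at 37 C and given compound for 5 min at RT, then acetylcholine was added at 50nM. FDSS fluorescence was read 3 min; 15 concentrations, three runs.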

Row | SMILES | Potency [1] | Potency [2] | Potency [3] | Potency [4] | Potency [5] | Potency [6] | Potency [7] | Potency [8] | Potency [9] | Potency [10] | Potency [11] | Potency [12] | Potency [13] | Potency [14] | Potency [15] | Potency [16] | Potency [17] | Potency [18] | Potency [19] | Potency [20]
1 | N#CC(Br)(Br)C(N)=O | inactive | inactive | inactive | inactive | inactive | inactive | inactive | inactive | inactive | inactive | inactive | inactive | inactive | inactive | inactive | inactive |  |  |  | 
2 | ClCCCCl | inactive | inactive | inactive | inactive | inactive | inactive | inactive | inactive | inactive | inactive | inactive | inactive | inactive | inactive | inactive | inactive | inactive | inactive | inactive | 
3 | CCC(=O)C(CCN(C)C)(c1ccccc1)c1ccccc1 | inactive | inactive | inactive | inactive | inactive | inactive | inactive | inactive | inactive | inactive | inactive | 16.3 µM (active) | inactive | inactive |  | inactive |  | inactive | inactive | 11.6 µM (active)
4 | O=NN1CCN(N=O)CC1 | inactive | inactive | inactive | inactive | inactive | inactive | inactive | inactive | inactive | inactive | inactive | inactive | inactive | inactive | inactive | inactive | inactive | inactive | inactive | 
5 | CN1[C@@H]2CC[C@H]1CC(OC(=O)c1cc(Cl)cc(Cl)c1)C2 (stereo partly specified) | inactive | inactive | inactive | inactive | inactive | inactive | inactive | inactive | inactive | inactive | inactive | inactive | inactive | inactive | inactive | inactive | inactive | inactive | inactive | 
6 | CC(=O)OC1(c2ccccc2)CCN(CCc2ccccc2)CC1 | inactive | inactive | inactive | inactive | inactive | inactive | inactive | inactive | inactive | inactive | inactive | 9.65 µM (active) | inactive | inactive |  | inactive | inactive | inactive | inactive | inactive
7 | CCN(CCO)CCn1c(Cc2ccccc2)nc2c1c(=O)n(C)c(=O)n2C | inactive | inactive | inactive | inactive | inactive | inactive | inactive | inactive | inactive | inactive | inactive | inactive | inactive | inactive | inactive | inactive |  | inactive | inactive | inactive
8 | C[C@]12CC[C@H]3[C@@H](CCC4=CC(=O)CC[C@@H]43)[C@@H]1CC[C@@H]2OC(=O)CCc1ccccc1 | inactive | inactive | inactive | inactive | inactive | inactive | inactive | inactive | inactive | inactive | inactive | inactive | inactive | inactive | inactive | inactive |  | inactive | inactive | 2.31 µM (active)
9 | CCOC(=O)c1ncn2c1CN(C)C(=O)c1c(I)cccc1-2 | inactive | inactive | inactive | inactive | inactive | inactive | inactive | inactive | inactive | inactive | inactive | inactive | inactive | inactive | inactive | inactive |  | inactive | inactive | inactive
10 | CC1Sc2c(C(=O)O)c(=O)c3cc(F)c(N4CCNCC4)cc3n21 (stereo unspecified) | inactive | inactive | inactive | inactive | inactive | inactive | inactive | inactive | inactive | inactive | inactive | inactive | inactive | inactive |  |  |  |  |  | inactive
11 | CC1(C)[C@H](/C=C2\CCSC2=O)[C@@H]1C(=O)OCc1coc(Cc2ccccc2)c1 | inactive | 61.1 µM (active) | inactive | inactive | inactive | inactive | inactive | inactive | inactive | inactive | inactive | 2.65 µM (active) | inactive | inactive |  | inactive |  | inactive | inactive | inactive
12 | CC(C)NCC(O)c1ccc([N+](=O)[O-])cc1 (stereo unspecified) | inactive | inactive | inactive | inactive | inactive | inactive | inactive | inactive | inactive | inactive | inactive | inactive | inactive | inactive |  |  | inactive |  | inactive | inactive
13 | OC(Cn1cncn1)(c1ccc(F)cc1)c1ccccc1F (stereo unspecified) | inactive | inactive | inactive | inactive | inactive | inactive | inactive | inactive | inactive | inactive | inactive | inactive | inactive | inactive | inactive | inactive | inactive | inactive | inactive | 

Reference: PubChem BioAssay (Tox21)
